Results: the supplement of paper PMC11001985
Unmarked numbers belong to inactive results.

Compound: C#CCNC(=O)CCSSCCC(=O)NCCc1ccc(C=O)c(C=O)c1
Assay: lysine labeling ratio R10:1 (500 µM / 50 µM probe), SILAC-ABPP in living cells; higher = lower intrinsic lysine reactivity toward the probe, active = 2 or less
Details: HeLa; probe concentrations 500 vs 50 µM
Summary of the method: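 With forward and reverse label swaps, light and heavy SILAC HeLa cells, alive and in PBS at room temperature, were exposed to either 500 µM or 50 µM of an alkyne-tagged lysine probe bearing a disulfide link. After mixing, lysates were clicked to biotin-azide, cut with trypsin, pulled down on neutravidin, freed with DTT, alkylated and analysed on a TIMS-TOF Pro by LC-MS/MS. The per-lysine value R is the median over forward and reverse replicates of the filtered median high-probe/low-probe MS1 peptide ratio. It is capped at 20.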

Sequence of UniProt P35579 (P35579 whole entry): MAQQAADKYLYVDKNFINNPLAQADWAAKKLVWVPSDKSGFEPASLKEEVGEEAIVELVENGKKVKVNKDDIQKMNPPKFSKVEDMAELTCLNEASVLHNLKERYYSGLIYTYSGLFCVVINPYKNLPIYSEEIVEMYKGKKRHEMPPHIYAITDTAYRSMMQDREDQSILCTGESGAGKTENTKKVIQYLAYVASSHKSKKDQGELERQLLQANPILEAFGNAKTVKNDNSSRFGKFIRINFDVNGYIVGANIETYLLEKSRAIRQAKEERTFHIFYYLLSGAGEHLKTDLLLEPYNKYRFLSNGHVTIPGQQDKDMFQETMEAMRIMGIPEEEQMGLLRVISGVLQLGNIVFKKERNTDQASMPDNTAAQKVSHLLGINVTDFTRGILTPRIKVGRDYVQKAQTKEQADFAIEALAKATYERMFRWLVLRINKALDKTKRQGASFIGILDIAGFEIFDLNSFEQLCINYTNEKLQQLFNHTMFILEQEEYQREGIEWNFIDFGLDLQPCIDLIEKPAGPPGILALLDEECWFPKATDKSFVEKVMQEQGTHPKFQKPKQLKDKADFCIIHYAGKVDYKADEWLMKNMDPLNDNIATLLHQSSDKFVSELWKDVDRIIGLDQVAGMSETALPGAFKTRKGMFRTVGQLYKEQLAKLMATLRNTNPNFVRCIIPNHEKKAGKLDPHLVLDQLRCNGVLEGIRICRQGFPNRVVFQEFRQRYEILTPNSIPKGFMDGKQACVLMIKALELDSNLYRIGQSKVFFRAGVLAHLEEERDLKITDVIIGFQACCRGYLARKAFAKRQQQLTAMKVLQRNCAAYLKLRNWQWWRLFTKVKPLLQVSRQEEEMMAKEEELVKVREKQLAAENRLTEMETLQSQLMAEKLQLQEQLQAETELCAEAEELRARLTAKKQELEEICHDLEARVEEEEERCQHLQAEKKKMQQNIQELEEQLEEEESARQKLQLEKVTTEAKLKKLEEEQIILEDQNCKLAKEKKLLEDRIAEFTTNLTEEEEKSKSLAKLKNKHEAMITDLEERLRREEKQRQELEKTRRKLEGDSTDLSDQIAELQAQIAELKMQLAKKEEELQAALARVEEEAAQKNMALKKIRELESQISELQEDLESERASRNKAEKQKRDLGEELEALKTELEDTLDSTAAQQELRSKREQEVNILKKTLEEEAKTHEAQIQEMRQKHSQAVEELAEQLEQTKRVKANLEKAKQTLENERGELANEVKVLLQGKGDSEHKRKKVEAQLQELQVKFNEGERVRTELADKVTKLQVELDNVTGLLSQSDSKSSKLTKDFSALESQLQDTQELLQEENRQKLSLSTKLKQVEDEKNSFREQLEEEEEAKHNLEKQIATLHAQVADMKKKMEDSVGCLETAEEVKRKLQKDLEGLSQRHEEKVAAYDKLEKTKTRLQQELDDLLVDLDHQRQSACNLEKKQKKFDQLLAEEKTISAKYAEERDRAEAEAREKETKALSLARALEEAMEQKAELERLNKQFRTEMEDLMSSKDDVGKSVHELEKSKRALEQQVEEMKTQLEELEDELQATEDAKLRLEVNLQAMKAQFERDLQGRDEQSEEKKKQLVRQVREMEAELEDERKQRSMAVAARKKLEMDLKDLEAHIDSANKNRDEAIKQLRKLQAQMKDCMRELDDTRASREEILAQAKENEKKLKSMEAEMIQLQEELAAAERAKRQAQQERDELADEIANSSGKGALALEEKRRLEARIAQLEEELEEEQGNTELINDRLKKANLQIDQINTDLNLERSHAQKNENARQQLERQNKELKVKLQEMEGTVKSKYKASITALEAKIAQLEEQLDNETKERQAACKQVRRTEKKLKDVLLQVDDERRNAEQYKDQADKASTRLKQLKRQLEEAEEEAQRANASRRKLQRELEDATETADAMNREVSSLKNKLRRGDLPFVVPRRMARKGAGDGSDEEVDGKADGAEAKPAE
Sequence of UniProt Q6NZI2 (Q6NZI2 whole entry): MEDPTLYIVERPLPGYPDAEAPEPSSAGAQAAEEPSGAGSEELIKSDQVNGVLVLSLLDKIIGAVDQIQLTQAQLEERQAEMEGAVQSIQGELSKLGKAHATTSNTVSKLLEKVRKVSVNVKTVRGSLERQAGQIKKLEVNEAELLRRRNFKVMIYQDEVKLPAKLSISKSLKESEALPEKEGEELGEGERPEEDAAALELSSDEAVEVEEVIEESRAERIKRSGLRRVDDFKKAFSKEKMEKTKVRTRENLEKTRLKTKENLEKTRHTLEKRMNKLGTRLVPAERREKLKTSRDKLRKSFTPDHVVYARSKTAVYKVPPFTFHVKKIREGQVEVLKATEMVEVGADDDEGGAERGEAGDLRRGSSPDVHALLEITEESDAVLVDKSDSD
Sequence of UniProt P21333 (P21333 whole entry): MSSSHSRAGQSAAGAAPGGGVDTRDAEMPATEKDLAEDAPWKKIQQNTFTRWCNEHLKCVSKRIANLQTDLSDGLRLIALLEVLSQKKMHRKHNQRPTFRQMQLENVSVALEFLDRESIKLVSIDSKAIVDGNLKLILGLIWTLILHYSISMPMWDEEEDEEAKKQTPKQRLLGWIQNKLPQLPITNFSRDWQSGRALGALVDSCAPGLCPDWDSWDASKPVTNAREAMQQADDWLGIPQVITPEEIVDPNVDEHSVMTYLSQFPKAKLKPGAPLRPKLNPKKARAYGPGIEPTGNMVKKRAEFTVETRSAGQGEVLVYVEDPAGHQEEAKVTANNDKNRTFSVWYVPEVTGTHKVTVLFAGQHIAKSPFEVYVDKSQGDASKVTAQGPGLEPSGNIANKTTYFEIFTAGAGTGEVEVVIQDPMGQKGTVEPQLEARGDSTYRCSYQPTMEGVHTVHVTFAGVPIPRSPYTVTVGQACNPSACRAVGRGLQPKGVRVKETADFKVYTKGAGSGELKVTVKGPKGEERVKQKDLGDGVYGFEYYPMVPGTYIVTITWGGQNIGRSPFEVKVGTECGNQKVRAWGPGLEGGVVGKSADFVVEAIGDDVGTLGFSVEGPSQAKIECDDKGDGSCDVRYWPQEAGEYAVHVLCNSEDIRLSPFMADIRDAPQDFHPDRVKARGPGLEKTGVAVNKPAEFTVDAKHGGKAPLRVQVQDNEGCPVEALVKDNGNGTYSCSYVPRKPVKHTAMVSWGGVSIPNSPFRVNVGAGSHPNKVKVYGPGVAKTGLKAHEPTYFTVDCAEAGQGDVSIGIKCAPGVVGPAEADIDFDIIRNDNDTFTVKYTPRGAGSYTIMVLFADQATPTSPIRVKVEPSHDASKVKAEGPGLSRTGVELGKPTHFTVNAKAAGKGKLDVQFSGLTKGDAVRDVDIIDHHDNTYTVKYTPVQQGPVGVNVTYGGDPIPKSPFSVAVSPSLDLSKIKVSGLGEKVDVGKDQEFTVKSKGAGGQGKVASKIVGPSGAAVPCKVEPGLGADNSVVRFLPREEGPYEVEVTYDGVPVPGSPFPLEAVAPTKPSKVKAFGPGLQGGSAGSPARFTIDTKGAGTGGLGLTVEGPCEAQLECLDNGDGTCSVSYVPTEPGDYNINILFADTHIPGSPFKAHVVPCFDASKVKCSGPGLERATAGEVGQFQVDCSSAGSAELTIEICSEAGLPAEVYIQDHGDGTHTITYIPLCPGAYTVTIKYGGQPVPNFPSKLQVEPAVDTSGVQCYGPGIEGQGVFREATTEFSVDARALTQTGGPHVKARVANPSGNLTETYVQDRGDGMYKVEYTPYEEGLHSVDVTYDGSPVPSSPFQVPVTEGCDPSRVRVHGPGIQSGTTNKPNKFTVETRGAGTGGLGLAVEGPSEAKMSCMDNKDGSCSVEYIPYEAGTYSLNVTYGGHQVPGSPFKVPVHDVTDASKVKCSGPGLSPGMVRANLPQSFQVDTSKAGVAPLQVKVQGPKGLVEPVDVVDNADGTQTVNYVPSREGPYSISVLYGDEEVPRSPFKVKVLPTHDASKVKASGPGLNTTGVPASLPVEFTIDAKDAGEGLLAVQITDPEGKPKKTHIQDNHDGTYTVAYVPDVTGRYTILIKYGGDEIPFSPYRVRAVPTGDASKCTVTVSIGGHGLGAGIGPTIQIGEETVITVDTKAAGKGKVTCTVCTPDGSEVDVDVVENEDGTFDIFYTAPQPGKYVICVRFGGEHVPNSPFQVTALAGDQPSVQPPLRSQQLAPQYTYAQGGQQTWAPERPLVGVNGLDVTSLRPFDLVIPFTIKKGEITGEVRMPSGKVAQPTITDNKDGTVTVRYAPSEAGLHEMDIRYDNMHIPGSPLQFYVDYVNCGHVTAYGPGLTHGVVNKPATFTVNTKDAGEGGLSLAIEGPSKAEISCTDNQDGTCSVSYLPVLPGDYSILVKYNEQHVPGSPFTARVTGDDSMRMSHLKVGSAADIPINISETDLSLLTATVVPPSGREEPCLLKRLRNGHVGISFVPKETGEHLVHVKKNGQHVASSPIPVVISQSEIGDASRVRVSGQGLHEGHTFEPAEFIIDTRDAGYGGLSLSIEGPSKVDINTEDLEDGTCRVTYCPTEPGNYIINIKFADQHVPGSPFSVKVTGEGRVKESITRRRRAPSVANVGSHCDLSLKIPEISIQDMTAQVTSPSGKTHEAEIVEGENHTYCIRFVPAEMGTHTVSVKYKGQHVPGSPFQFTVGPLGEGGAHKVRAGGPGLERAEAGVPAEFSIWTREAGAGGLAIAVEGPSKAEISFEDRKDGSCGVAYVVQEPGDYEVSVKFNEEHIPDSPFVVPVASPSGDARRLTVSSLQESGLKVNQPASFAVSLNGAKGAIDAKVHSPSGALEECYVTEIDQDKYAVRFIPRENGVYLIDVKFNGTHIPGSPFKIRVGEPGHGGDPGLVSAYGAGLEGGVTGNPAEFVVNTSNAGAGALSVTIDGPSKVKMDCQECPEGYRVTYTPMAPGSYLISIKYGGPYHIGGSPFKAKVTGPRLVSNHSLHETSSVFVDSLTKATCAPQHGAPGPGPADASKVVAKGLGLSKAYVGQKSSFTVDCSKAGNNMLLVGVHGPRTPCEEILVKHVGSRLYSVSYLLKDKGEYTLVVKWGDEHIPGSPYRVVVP
Sequence of UniProt P16949 (P16949 whole entry): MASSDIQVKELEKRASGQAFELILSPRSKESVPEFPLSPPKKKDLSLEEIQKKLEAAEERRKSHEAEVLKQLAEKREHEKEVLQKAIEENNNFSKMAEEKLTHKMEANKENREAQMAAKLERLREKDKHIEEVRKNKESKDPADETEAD

Row | Target | lysine labeling ratio R10:1
1 | XRCC5 (lysine site: K265) (UniProt P13010) | 3.42
2 | SDC4 (lysine site: K114) (UniProt P31431) | 3.81
3 | CKAP4 (lysine site: K405) (UniProt Q07065) | 1.2 (active)
4 | FOLR1 (lysine site: K52) (UniProt P15328) | 12.6
5 | UniProt Q15149 (lysine site: K2274) | 2.24
6 | UniProt Q15149 (lysine site: K1573) | 2.01
7 | UniProt Q6NZI2 (lysine site: K265) | 4.28
8 | RPL34 (lysine site: K62) (UniProt P49207) | 10.1
9 | PTPRS (lysine site: K379) (UniProt Q13332) | 2.21
10 | EBP (lysine site: K106) (UniProt Q15125) | 4.19
11 | AGRN (lysine site: K1934) (UniProt O00468) | 2.08
12 | IGSF3 (lysine site: K373) (UniProt O75054) | 3.12
13 | FLNA (lysine site: K2473) (UniProt P21333) | 3.58
14 | DYNC1H1 (lysine site: K3480) (UniProt Q14204) | 1.73 (active)
15 | SPTAN1 (lysine site: K2195) (UniProt Q13813) | 1.91 (active)
16 | CCT5 (lysine site: K514) (UniProt P48643) | 2.42
17 | NUCB1 (lysine site: K205) (UniProt Q02818) | 4.75
18 | UniProt Q9UHN6 (lysine site: K856) | 0.771 (active)
19 | ENO1 (lysine site: K422) (UniProt P06733) | 2.65
20 | UniProt Q6NZI2 (lysine site: K276) | 4.1

Row | Target | lysine labeling ratio R10:1
21 | DDX5 (lysine site: K490) (UniProt P17844) | 5.18
22 | IGF1R (lysine site: K47) (UniProt P08069) | 3.62
23 | MYH9 (lysine site: K835) (UniProt P35579) | 8.12
24 | NEGR1 (lysine site: K52) (UniProt Q7Z3B1) | 4.69
25 | KRT18 (lysine site: K247) (UniProt P05783) | 7.86
26 | DYNC1H1 (lysine site: K3621) (UniProt Q14204) | 3.03
27 | CHMP2A (lysine site: K64) (UniProt O43633) | 5.72
28 | ATRN (lysine site: K1133) (UniProt O75882) | 1.81 (active)
29 | GPI (lysine site: K12) (UniProt P06744) | 0.867 (active)
30 | PPIB (lysine site: K181) (UniProt P23284) | 3.57
31 | MYH9 (lysine site: K856) (UniProt P35579) | 2.68
32 | FLNA (lysine site: K916) (UniProt P21333) | 1.76 (active)
33 | PDCD6IP (lysine site: K640) (UniProt Q8WUM4) | 0.892 (active)
34 | STMN1 (lysine site: K128) (UniProt P16949) | 2.8
35 | CHCHD3 (lysine site: K45) (UniProt Q9NX63) | 1.56 (active)
36 | LRP1 (lysine site: K3803) (UniProt Q07954) | 3.09
37 | UniProt P62829 (lysine site: K75) | 4.96
38 | UniProt Q8N441 (lysine site: K218) | 1.33 (active)
39 | MSN (lysine site: K313) (UniProt P26038) | 5.6
40 | UniProt Q7L592 (lysine site: K72) | 0.87 (active)
